# Source: the supplement of paper PMC6555819
# How the values were obtained:
# Assay in all cases: PBM binding z-score (relative to random genomic background probes); higher = stronger binding; sequences stand for … in GC…GCGATTGACAGCGTAGAATGAAGG
# [1] = test system: FXR:RXRa (NR concentration 270 nM, RXRa partner concentration 90 nM)
# In short: (§1)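 Binding buffer was PBS pH 7.4 with 2% milk, 0.02% Triton X-100, 1 mM DTT, 0.2 mg/mL BSA and 0.4 mg/ml salmon testes DNA. In it, ligand-free nuclear receptor dimers were incubated 1 h on custom Agilent 4×180K protein-binding microarrays carrying double-stranded probes. Antibodies against each partner (one per run) detected binding, and z-scores were calculated against random background probes after regression normalization of scanned fluorescence.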
# [2] = test system: LXRa:RXRa (NR concentration 270 nM, RXRa partner concentration 90 nM)
# In short: as §1
# [3] = test system: LXRa homodimer (NR concentration 270 nM)
# In short: as §1
# [4] = test system: LXRb:RXRa (NR concentration 270 nM, RXRa partner concentration 90 nM)
# In short: as §1
# [5] = test system: LXRb homodimer (NR concentration 270 nM)
# In short: as §1
# [6] = test system: PPARa:RXRa (NR concentration 270 nM, RXRa partner concentration 90 nM)
# In short: as §1
# [7] = test system: PPARg:RXRa (NR concentration 180 nM, RXRa partner concentration 90 nM)
# In short: as §1
# [8] = test system: PPARg:RXRa 270nM:90nM, anti-RXR (NR concentration 270 nM, RXRa partner concentration 90 nM)
# In short: as §1
# [9] = test system: PPARg:RXRa 30nM:10nM, anti-RXR (NR concentration 30 nM, RXRa partner concentration 10 nM)
# In short: as §1
# [10] = test system: PPARg:RXRa 90nM:30nM, anti-RXR (NR concentration 90 nM, RXRa partner concentration 30 nM)
# In short: as §1
# [11] = test system: PPARg:RXRa DBDmut IVT, anti-RXR (DBD mutation: RXRa K156A/R161A, NR concentration 270 nM, RXRa partner concentration 90 nM)
# In short: as §1
# [12] = test system: PPARg:RXRa IVT, anti-PPARg (NR concentration 270 nM, RXRa partner concentration 90 nM)
# In short: as §1
# [13] = test system: PPARg DBDmut:RXRa IVT, anti-PPARg (DBD mutation: PPARg1 K132A/R137A, NR concentration 270 nM, RXRa partner concentration 90 nM)
# In short: as §1
# [14] = test system: PPARg DBDmut IVT, anti-PPARg (DBD mutation: PPARg1 K132A/R137A, NR concentration 270 nM)
# In short: as §1
# [15] = test system: PPARg homodimer (NR concentration 180 nM)
# In short: as §1
# [16] = test system: PXR:RXRa (NR concentration 270 nM, RXRa partner concentration 90 nM)
# In short: as §1
# [17] = test system: PXR homodimer (NR concentration 270 nM)
# In short: as §1
# [18] = test system: RARa:RXR (NR concentration 270 nM, RXRa partner concentration 90 nM)
# In short: as §1
# [19] = test system: RARa homodimer (NR concentration 270 nM)
# In short: as §1
# [20] = test system: RARb:RXRa (NR concentration 270 nM, RXRa partner concentration 90 nM)
# In short: as §1
sequence,measurement,setting,value
CGAACTAGGTCAGAACAGAACAGTGAAGGATGAT,PBM binding z-score,[1],0.766
same,PBM binding z-score,[2],0.278
same,PBM binding z-score,[3],-0.166
same,PBM binding z-score,[4],0.401
same,PBM binding z-score,[5],-0.644
same,PBM binding z-score,[6],2.7
same,PBM binding z-score,[7],5.43
same,PBM binding z-score,[8],4.46
same,PBM binding z-score,[9],1.89
same,PBM binding z-score,[10],3.74
same,PBM binding z-score,[11],7.54
same,PBM binding z-score,[12],7.16
same,PBM binding z-score,[13],1.34
same,PBM binding z-score,[14],0.4
same,PBM binding z-score,[15],0.811
same,PBM binding z-score,[16],-0.0344
same,PBM binding z-score,[17],0.00344
same,PBM binding z-score,[18],0.194
same,PBM binding z-score,[19],-0.0462
same,PBM binding z-score,[20],2.8
ACAGAGAGGTGATGAAGGTAACTCAGGCTATCAT,PBM binding z-score,[1],0.1
same,PBM binding z-score,[2],-0.0398
same,PBM binding z-score,[3],-0.296
same,PBM binding z-score,[4],0.23
same,PBM binding z-score,[5],0.0774
same,PBM binding z-score,[6],0.952
same,PBM binding z-score,[7],0.708
same,PBM binding z-score,[8],0.305
same,PBM binding z-score,[9],0.188
same,PBM binding z-score,[10],0.328
same,PBM binding z-score,[11],1.04
same,PBM binding z-score,[12],1.11
same,PBM binding z-score,[13],0.359
same,PBM binding z-score,[14],-0.0267
same,PBM binding z-score,[15],0.505
same,PBM binding z-score,[16],0.0565
same,PBM binding z-score,[17],0.268
same,PBM binding z-score,[18],0.393
same,PBM binding z-score,[19],0.478
same,PBM binding z-score,[20],0.825
CCTAGCAGGCCAATCTGGGTGACTCAAGGCTTGA,PBM binding z-score,[1],-0.438
same,PBM binding z-score,[2],-0.53
same,PBM binding z-score,[3],-0.891
same,PBM binding z-score,[4],-0.476
same,PBM binding z-score,[5],-0.85
same,PBM binding z-score,[6],1.26
same,PBM binding z-score,[7],0.507
same,PBM binding z-score,[8],0.524
same,PBM binding z-score,[9],-0.938
same,PBM binding z-score,[10],-0.00968
same,PBM binding z-score,[11],2.96
same,PBM binding z-score,[12],3.53
same,PBM binding z-score,[13],-0.721
same,PBM binding z-score,[14],-0.739
same,PBM binding z-score,[15],-0.0827
same,PBM binding z-score,[16],-0.581
same,PBM binding z-score,[17],-0.777
same,PBM binding z-score,[18],0.391
same,PBM binding z-score,[19],-0.515
same,PBM binding z-score,[20],0.0785
TCTTGTAGATCAAAGGCTAAGAAAGCCGAAGCCT,PBM binding z-score,[1],0.284
same,PBM binding z-score,[2],0.0908
same,PBM binding z-score,[3],-0.472
same,PBM binding z-score,[4],-0.0772
same,PBM binding z-score,[5],-0.625
same,PBM binding z-score,[6],1.68
same,PBM binding z-score,[7],3.24
same,PBM binding z-score,[8],4.87
same,PBM binding z-score,[9],4.4
same,PBM binding z-score,[10],5.12
same,PBM binding z-score,[11],1.65
same,PBM binding z-score,[12],1.23
same,PBM binding z-score,[13],0.137
same,PBM binding z-score,[14],0.157
same,PBM binding z-score,[15],-0.136
same,PBM binding z-score,[16],-0.183
same,PBM binding z-score,[17],-0.625
same,PBM binding z-score,[18],0.0326
same,PBM binding z-score,[19],-0.389
same,PBM binding z-score,[20],0.153
ATCTCTAGGTAAGGATAGTTCAGTGAATGCAAAT,PBM binding z-score,[1],0.343
same,PBM binding z-score,[2],0.874
same,PBM binding z-score,[3],0.613
same,PBM binding z-score,[4],0.271
same,PBM binding z-score,[5],0.693
same,PBM binding z-score,[6],0.427
same,PBM binding z-score,[7],0.279
same,PBM binding z-score,[8],0.182
same,PBM binding z-score,[9],0.215
same,PBM binding z-score,[10],0.134
same,PBM binding z-score,[11],1.23
same,PBM binding z-score,[12],1.1
same,PBM binding z-score,[13],0.846
same,PBM binding z-score,[14],0.942
same,PBM binding z-score,[15],0.983
same,PBM binding z-score,[16],0.619
same,PBM binding z-score,[17],0.997
same,PBM binding z-score,[18],0.17
same,PBM binding z-score,[19],1.04
same,PBM binding z-score,[20],0.741
GCTTACGGGTCAAAGGTTATAGCTTGAATAGAAT,PBM binding z-score,[1],6.94
same,PBM binding z-score,[2],5.6
same,PBM binding z-score,[3],0.366
same,PBM binding z-score,[4],5.39
same,PBM binding z-score,[5],0.468
same,PBM binding z-score,[6],6.66
same,PBM binding z-score,[7],11.3
same,PBM binding z-score,[8],9.06
same,PBM binding z-score,[9],8.76
same,PBM binding z-score,[10],10.9
same,PBM binding z-score,[11],4.25
same,PBM binding z-score,[12],5.72
same,PBM binding z-score,[13],1.28
same,PBM binding z-score,[14],1.02
same,PBM binding z-score,[15],1.88
same,PBM binding z-score,[16],5.86
same,PBM binding z-score,[17],0.119
same,PBM binding z-score,[18],7.89
same,PBM binding z-score,[19],0.811
same,PBM binding z-score,[20],4.34
